According to PubChem BioAssay (NCI):
The panel holds about 83,000 compounds, 20% with a hit somewhere; the sample as a whole holds those more often.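 For each line, cells grew in 96-well plates with the test compound present at a single concentration for 48 hours.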 Active and inactive are the calls of the source. Rule for the calls: active = growth percent below 10; inactive = the rest.

Legend:
Assay in all cases: NCI-60 one-dose screen, 48 h (100 = growth as untreated, 0 = no growth, -100 = all killed)
Settings in all cases: 10 µM unless noted
SR leukemia = tested on: SR leukemia
RPMI-8226 leukemia = tested on: RPMI-8226 leukemia
OVCAR-8 ovarian = tested on: OVCAR-8 ovarian
OVCAR-4 ovarian = tested on: OVCAR-4 ovarian
SK-OV-3 ovarian = tested on: SK-OV-3 ovarian
IGROV1 ovarian = tested on: IGROV1 ovarian
OVCAR-3 ovarian = tested on: OVCAR-3 ovarian
HS 578T breast = tested on: HS 578T breast
NCI/ADR-RES ovarian = tested on: NCI/ADR-RES ovarian
OVCAR-5 ovarian = tested on: OVCAR-5 ovarian

Measured: growth

C=CCn1c(SCC(=O)Nc2ccc(C(=O)/C=C/c3cc4cc(OC)ccc4nc3Cl)cc2)nnc1-c1ccc(Br)cc1
active: RPMI-8226 leukemia -19.8%
inactive: SR leukemia 58.4% | OVCAR-8 ovarian 79.8% | OVCAR-4 ovarian 84.8% | SK-OV-3 ovarian 95.7% | IGROV1 ovarian 78.4% | OVCAR-3 ovarian 97.4% | HS 578T breast 89.2% | NCI/ADR-RES ovarian 92.3%

COC(=O)[C@H]1CCCN1C[C@@H](O)CN1C(=O)/C(=C\c2cc(OC)c(OC)c(OC)c2)c2ccccc21
inactive: SR leukemia 78% | RPMI-8226 leukemia 91.4% | OVCAR-8 ovarian 92.1% | OVCAR-4 ovarian 90.6% | SK-OV-3 ovarian 108% | IGROV1 ovarian 102% | OVCAR-3 ovarian 105% | HS 578T breast 99.6% | NCI/ADR-RES ovarian 102%

O=C(O)/C(=C\c1ccc(Cl)cc1)c1ccc(Cl)cc1
inactive: SR leukemia 96.8% | RPMI-8226 leukemia 100% | OVCAR-8 ovarian 96.3% | OVCAR-4 ovarian 90.5% | SK-OV-3 ovarian 111% | IGROV1 ovarian 71.2% | OVCAR-3 ovarian 101% | HS 578T breast 78% | NCI/ADR-RES ovarian 90.1%

O=C(O)c1ccc(-n2cc(/C=N/Nc3ccc(F)cc3)c(-c3cc4ccccc4oc3=O)n2)cc1
inactive: SR leukemia 51.9% | RPMI-8226 leukemia 90.4% | OVCAR-8 ovarian 84.5% | OVCAR-4 ovarian 91.1% | SK-OV-3 ovarian 94.1% | OVCAR-3 ovarian 82.4% | HS 578T breast 95.3% | NCI/ADR-RES ovarian 77.9%

CC1(C)CC2=C3C=C[C@@H]4[C@@]5(C)CCC(=O)C(C)(C)[C@@H]5CC[C@@]4(C)[C@]3(C)CC[C@@]2(C(=O)O)CC1=O
inactive: SR leukemia 71.7% | RPMI-8226 leukemia 31.8% | OVCAR-8 ovarian 89.6% | OVCAR-4 ovarian 64.5% | SK-OV-3 ovarian 84.3% | IGROV1 ovarian 85.3% | OVCAR-3 ovarian 60.1% | HS 578T breast 95.6% | NCI/ADR-RES ovarian 93.5%

CCOC(=O)c1cc(C(=O)c2cc(OC)c(OC)c(OC)c2)n2ccc(-c3ccncc3)cc12
inactive: SR leukemia 69.4% | RPMI-8226 leukemia 56.9% | OVCAR-8 ovarian 90.5% | OVCAR-4 ovarian 96.3% | SK-OV-3 ovarian 87% | IGROV1 ovarian 111% | OVCAR-3 ovarian 109% | HS 578T breast 86.8% | NCI/ADR-RES ovarian 99.2%

COCCNC(=O)c1ccc(-c2nc3ccc4[nH]ncc4c3c3c2CCCC3)cc1
active: SR leukemia 5.46% | SK-OV-3 ovarian 6.55% | HS 578T breast -6.17%
inactive: RPMI-8226 leukemia 29.6% | OVCAR-8 ovarian 46% | OVCAR-5 ovarian 67.8% | OVCAR-3 ovarian 56% | NCI/ADR-RES ovarian 63.9%

COc1cc(/C=C\c2cc(/C=C\c3ccc(O)c(OC)c3)n(C(=O)COc3ccc(Cl)cc3Cl)n2)ccc1O
active: SR leukemia 0.0066% | RPMI-8226 leukemia -6.8% | OVCAR-8 ovarian 6.52% | SK-OV-3 ovarian -0.155%
inactive: OVCAR-4 ovarian 31.4% | OVCAR-3 ovarian 14% | HS 578T breast 10.2% | NCI/ADR-RES ovarian 21.5%

O=C(/C=C/c1ccc(Cl)cc1)c1cccc(Nc2nc(Nc3ccccc3)nc(Nc3ccccc3)n2)c1
active: RPMI-8226 leukemia -43.9%
inactive: SR leukemia 60.5% | OVCAR-8 ovarian 94.9% | OVCAR-4 ovarian 83.6% | SK-OV-3 ovarian 108% | IGROV1 ovarian 13.5% | HS 578T breast 92.7% | NCI/ADR-RES ovarian 91.9%

C=C(C)[C@@H]1CC[C@]2(C(=O)O)CC[C@]3(C)[C@H](CC[C@@H]4[C@@]5(C)C[C@@H](Cc6cn(CCO[C@@H]7O[C@H](COC(C)=O)[C@H](OC(C)=O)[C@H](OC(C)=O)[C@H]7OC(C)=O)nn6)[C@H](O)C(C)(C)[C@@H]5CC[C@]43C)[C@@H]12
inactive: SR leukemia 48.2% | RPMI-8226 leukemia 38.3% | OVCAR-8 ovarian 77.8% | OVCAR-5 ovarian 97.3% | SK-OV-3 ovarian 80.8% | OVCAR-3 ovarian 67% | HS 578T breast 51.9% | NCI/ADR-RES ovarian 91.8%

CCCCCCCCn1ccc2cc(NC(=O)CN3CCN(c4nc(C)cc(Cl)n4)CC3)ccc21
inactive: SR leukemia 23.5% | RPMI-8226 leukemia 99.3% | OVCAR-8 ovarian 106% | OVCAR-4 ovarian 83.7% | SK-OV-3 ovarian 110% | IGROV1 ovarian 74.4% | OVCAR-3 ovarian 109% | HS 578T breast 89.9% | NCI/ADR-RES ovarian 93.2%

N#CC1CCc2c(c(-c3cn[nH]c3C(F)(F)F)nc3c(F)cc4[nH]ncc4c23)C1 (stereo not drawn)
active: SK-OV-3 ovarian -1.91% | IGROV1 ovarian -4.43% | HS 578T breast -8.7%
inactive: SR leukemia 14.5% | RPMI-8226 leukemia 34.6% | OVCAR-8 ovarian 43% | OVCAR-4 ovarian 59.7% | OVCAR-3 ovarian 16.6% | NCI/ADR-RES ovarian 92.4%

O=S(=O)(Nc1ccc(Cl)cc1)c1ccc(-c2cnc(C3CC3)o2)cc1
active: SR leukemia 9.93% | OVCAR-3 ovarian -17.3% | HS 578T breast 4.3% | NCI/ADR-RES ovarian 4.42%
inactive: RPMI-8226 leukemia 15% | OVCAR-8 ovarian 29.2% | OVCAR-4 ovarian 63.7% | SK-OV-3 ovarian 30.2% | IGROV1 ovarian 33%

Cc1ccc(C(C(N)=O)C(C(N)=O)c2ccccc2)cc1 (stereo not drawn)
inactive: SR leukemia 92% | RPMI-8226 leukemia 95.4% | OVCAR-8 ovarian 103% | OVCAR-4 ovarian 115% | SK-OV-3 ovarian 114% | IGROV1 ovarian 105% | OVCAR-3 ovarian 114% | HS 578T breast 124% | NCI/ADR-RES ovarian 122%

CCCCOC(=O)OCc1cc(=O)c(O)co1
inactive: SR leukemia 104% | RPMI-8226 leukemia 106% | OVCAR-8 ovarian 102% | OVCAR-4 ovarian 104% | SK-OV-3 ovarian 105% | IGROV1 ovarian 110% | OVCAR-3 ovarian 114% | HS 578T breast 101% | NCI/ADR-RES ovarian 108%

O=C(NCCCCNC(=O)OCc1ccc2c(Cl)cc(Cl)c(O)c2n1)OCc1ccc2c(Cl)cc(Cl)c(O)c2n1
active: OVCAR-3 ovarian -40.3% | NCI/ADR-RES ovarian 3.44%
inactive: SR leukemia 17% | RPMI-8226 leukemia 25% | OVCAR-8 ovarian 11.2% | OVCAR-5 ovarian 38.6% | SK-OV-3 ovarian 30.5% | HS 578T breast 21.9%

COc1ccc(/C=C2\COc3ccc(O)c(O)c3C2=O)cc1
inactive: SR leukemia 21.6% | OVCAR-4 ovarian 48.4% | SK-OV-3 ovarian 63.5% | OVCAR-3 ovarian 11.1% | HS 578T breast 19.5%
active: RPMI-8226 leukemia 4.17% | OVCAR-8 ovarian 7.39% | IGROV1 ovarian 1.03% | NCI/ADR-RES ovarian 6.53%

COC(=O)c1c2c(c[n+]([O-])c1C)C(=O)C(NCc1ccccc1)=CC2=O
active: SR leukemia 2.6% | RPMI-8226 leukemia -24.5% | OVCAR-8 ovarian -2.43% | OVCAR-4 ovarian -97% | SK-OV-3 ovarian 8.1% | IGROV1 ovarian -54.3% | OVCAR-3 ovarian -35.3% | HS 578T breast -15.3% | NCI/ADR-RES ovarian -14.1%

Cc1ccc(Sc2nnc(/N=C3\C(=O)Nc4ccccc43)s2)cc1
inactive: SR leukemia 91.4% | RPMI-8226 leukemia 94.8% | OVCAR-8 ovarian 101% | OVCAR-4 ovarian 113% | SK-OV-3 ovarian 110% | IGROV1 ovarian 88.6% | OVCAR-3 ovarian 106% | HS 578T breast 97.5% | NCI/ADR-RES ovarian 101%

COc1ccc2c3c([nH]c2c1)C(=O)c1nc(C)ccc1C3=O
inactive: SR leukemia 37.4% | RPMI-8226 leukemia 45.4% | OVCAR-8 ovarian 48.5% | OVCAR-4 ovarian 25.7% | SK-OV-3 ovarian 76.3% | IGROV1 ovarian 28.8% | HS 578T breast 84.9%
active: OVCAR-3 ovarian -13.9%

CC(C)N1CN2C(=S)NC3C2N(C1)C(=S)N3C (stereo not drawn)
inactive: SR leukemia 88.6% | RPMI-8226 leukemia 91.7% | OVCAR-8 ovarian 102% | OVCAR-4 ovarian 117% | SK-OV-3 ovarian 109% | IGROV1 ovarian 103% | OVCAR-3 ovarian 103% | HS 578T breast 95.6% | NCI/ADR-RES ovarian 106%

O=C(Nc1nc2ccc(F)cc2s1)c1cccnc1Nc1ccc(Cl)cc1
active: OVCAR-4 ovarian -13.1%
inactive: SR leukemia 29.5% | RPMI-8226 leukemia 25% | OVCAR-8 ovarian 47.3% | SK-OV-3 ovarian 58% | IGROV1 ovarian 39.9% | OVCAR-3 ovarian 13.6% | HS 578T breast 39.6% | NCI/ADR-RES ovarian 10.5%

CC12CCC3c4ccccc4CCC3(CO1)C2 (stereo not drawn)
inactive: SR leukemia 99.1% | RPMI-8226 leukemia 97.1% | OVCAR-8 ovarian 103% | OVCAR-4 ovarian 108% | SK-OV-3 ovarian 98.3% | IGROV1 ovarian 121% | OVCAR-3 ovarian 115% | HS 578T breast 93.5% | NCI/ADR-RES ovarian 106%

Cc1ccc2c(n1)C(=O)c1[nH]c3ccccc3c1C2=O
inactive: SR leukemia 39.8% | RPMI-8226 leukemia 46.9% | OVCAR-8 ovarian 53% | OVCAR-4 ovarian 22.2% | SK-OV-3 ovarian 85.6% | IGROV1 ovarian 33.8% | HS 578T breast 69.2% | NCI/ADR-RES ovarian 58.6%
active: OVCAR-3 ovarian -5.11%

C#CCn1cnc2c(Nc3cccc(NC(=O)C=C)c3)ncnc21
inactive: SR leukemia 68.5% | RPMI-8226 leukemia 81.9% | OVCAR-8 ovarian 76.2% | SK-OV-3 ovarian 73.5% | IGROV1 ovarian 74.8% | OVCAR-3 ovarian 88.5% | HS 578T breast 74.5% | NCI/ADR-RES ovarian 92.5%

O=C1c2cc(Cl)ccc2S(=O)(=O)c2c(NCCCNCCO)nc3ccccc3c21
active: SR leukemia -9.98% | RPMI-8226 leukemia -22.2% | OVCAR-8 ovarian -5.81% | OVCAR-4 ovarian -32.2% | IGROV1 ovarian 8.88% | OVCAR-3 ovarian -91.9% | HS 578T breast -2.81%
inactive: SK-OV-3 ovarian 75.7% | NCI/ADR-RES ovarian 40.6%

CS(=O)(=O)Nc1cc(-c2ccc3ncnc(Nc4ccc5c(cnn5Cc5ccccn5)c4)c3c2)cnc1Cl
inactive: SR leukemia 58.3% | RPMI-8226 leukemia 68.8% | OVCAR-8 ovarian 90.3% | OVCAR-4 ovarian 91.5% | SK-OV-3 ovarian 89.7% | IGROV1 ovarian 38.1% | OVCAR-3 ovarian 44.1% | HS 578T breast 25.4% | NCI/ADR-RES ovarian 93.3%

C=C1CC[C@@H]2[C@](C)(COC(C)=O)[C@H](OC(C)=O)CC[C@@]2(C)[C@@H]1CC(Sc1ccccc1)C1=CCOC1=O (stereo partly drawn)
inactive: OVCAR-8 ovarian 11.9% | OVCAR-4 ovarian 100% | SK-OV-3 ovarian 57.7% | IGROV1 ovarian 25.2% | HS 578T breast 54.2% | NCI/ADR-RES ovarian 10.1%
active: SR leukemia 2.9% | RPMI-8226 leukemia -4.72% | OVCAR-3 ovarian -84.2%

Cn1cc(-c2nonc2-c2c[nH]c3ccc(Br)cc23)c2cc(Br)ccc21
active: OVCAR-4 ovarian -2.18%
inactive: SR leukemia 20.5% | RPMI-8226 leukemia 41.3% | OVCAR-8 ovarian 34% | SK-OV-3 ovarian 53.7% | IGROV1 ovarian 59% | OVCAR-3 ovarian 33.6% | HS 578T breast 31.6% | NCI/ADR-RES ovarian 36.6%
